# Assay results from PubChem BioAssay (NCI).
# About 83,000 compounds went through this panel and 20% of them were active in at least one assay; those are over-represented in the sample as a whole.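 Single-dose data. Exposure time 48 hours. Values below 10 considered active.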 A number with no mark means an inactive call. Activity calls are given as the source filed them.
# How the values were obtained:
# Assay in all cases: NCI-60 one-dose screen, 48 h (100 = growth as untreated, 0 = no growth, -100 = all killed)
# Details in all cases: 10 µM unless noted
# SK-MEL-2 melanoma = tested on: SK-MEL-2 melanoma
# EKVX NSCLC = tested on: EKVX NSCLC
# SN12C renal = tested on: SN12C renal
# UO-31 renal = tested on: UO-31 renal
# TK-10 renal = tested on: TK-10 renal
# ACHN renal = tested on: ACHN renal
# CAKI-1 renal = tested on: CAKI-1 renal
# A498 renal = tested on: A498 renal
# CCRF-CEM leukemia = tested on: CCRF-CEM leukemia
# MOLT-4 leukemia = tested on: MOLT-4 leukemia
# SR leukemia = tested on: SR leukemia
# RPMI-8226 leukemia = tested on: RPMI-8226 leukemia
# OVCAR-8 ovarian = tested on: OVCAR-8 ovarian
# OVCAR-5 ovarian = tested on: OVCAR-5 ovarian
# OVCAR-4 ovarian = tested on: OVCAR-4 ovarian
# SK-OV-3 ovarian = tested on: SK-OV-3 ovarian
# IGROV1 ovarian = tested on: IGROV1 ovarian
# OVCAR-3 ovarian = tested on: OVCAR-3 ovarian
# HS 578T breast = tested on: HS 578T breast
# NCI/ADR-RES ovarian = tested on: NCI/ADR-RES ovarian
SMILES,growth (SK-MEL-2 melanoma),growth (EKVX NSCLC),growth (SN12C renal),growth (UO-31 renal),growth (TK-10 renal),growth (ACHN renal),growth (CAKI-1 renal),growth (A498 renal),growth (CCRF-CEM leukemia),growth (MOLT-4 leukemia),growth (SR leukemia),growth (RPMI-8226 leukemia),growth (OVCAR-8 ovarian),growth (OVCAR-5 ovarian),growth (OVCAR-4 ovarian),growth (SK-OV-3 ovarian),growth (IGROV1 ovarian),growth (OVCAR-3 ovarian),growth (HS 578T breast),growth (NCI/ADR-RES ovarian)
COc1ccc2c(c1)c(-c1cc(-c3cn(C)c4ccc(OC)cc34)on1)cn2C,118%,106%,106%,80.6%,126%,89.9%,92.8%,105%,91.3%,86.3%,104%,84.6%,97.5%,78.5%,112%,93.3%,87.4%,107%,90.3%,95.4%
CCOC(=O)n1cc(-c2nonc2-c2cn(C)c3ccccc23)c2ccccc21,37.3%,55.7%,45.1%,42.9%,63.2%,43.2%,29.4%,15.2%,21.6%,23.2%,19.7%,38.9%,51.6%,55.6%,59.9%,45%,46.8%,25.1%,29.3%,15.2%
COc1ccc(NC(=O)c2cccc(C3CCc4c(cc(OC)c(OC)c4OC)O3)c2)cc1 (stereo not given),9.28% (active),47%,31.4%,28.8%,43.7%,41.1%,44.6%,-8.67% (active),-1.05% (active),9.23% (active),5.23% (active),-24.2% (active),35.1%,64.8%,53.1%,26.8%,37.6%,6.25% (active),22%,8.7% (active)
COc1ccc(/C(C)=C(\c2ccc(Cl)cc2)c2ccc(OCCN3CCCC3)cc2)cc1,40.6%,61.2%,66.5%,35.2%,69.5%,60.1%,24.4%,79.1%,29.1%,23.4%,-21.6% (active),-20.3% (active),51.6%,64.7%,63.5%,82.9%,48.9%,63.7%,51.5%,70.6%
C[C@@H]1O[C@@H](O[C@@H]2C[C@H](c3ccc4c(c3O)C(=O)C3=C(C4=O)[C@@]4(O)C(=O)C[C@](C)(O)C[C@@]4(O)C=C3)O[C@H](C)[C@H]2O)C[C@H](O)[C@@H]1O,103%,102%,94.2%,78.9%,101%,102%,88.1%,95%,93.8%,91.5%,76.7%,92%,96.7%,102%,92%,106%,91.2%,105%,94.4%,91.8%
CCOC(=O)c1c(NC(=O)CSc2n[nH]c3nc4ccccc4n23)sc(CC)c1C,80.6%,91.9%,100%,73.4%,130%,96.8%,108%,106%,121%,79.6%,-28.6% (active),107%,99.2%,82%,98.1%,97.4%,20.4%,106%,102%,95.2%
O=C(O)CCCn1c(SCc2c(Cl)cccc2Cl)nc2ccsc2c1=O,31.3%,52.2%,53.3%,37.5%,48%,46.7%,30.6%,-1.92% (active),19.6%,21.7%,9.9% (active),19.2%,28.8%,50.7%,70.7%,34.3%,44.9%,-20.4% (active),11.9%,4.6% (active)
Cn1cc(-c2ccc3cc(-c4ccc(CC(=O)Nc5cc(C(C)(C)C)on5)cc4)cnc3c2)cn1,18.9%,38.8%,16.7%,9.45% (active),43.9%,-23% (active),12.8%,-4.2% (active),3.44% (active),4.87% (active),3.71% (active),19.6%,20.4%,56.7%,-21.9% (active),5.31% (active),3.11% (active),48.9%,9.69% (active),33.1%
COc1ccc2nc3ccccc3c(NCc3ccc(F)cc3)c2c1,35%,22.4%,17%,-8.18% (active),37.8%,5.65% (active),7.16% (active),-8.16% (active),18.4%,0.544% (active),-1.12% (active),-43% (active),19.4%,18.1%,13.6%,37.9%,8.15% (active),31.2%,26.1%,15.1%
CCOC(=O)/C=C/c1c(C)[nH]c(=O)[nH]c1=O,30.1%,77.6%,95.4%,102%,95.5%,1.8% (active),63.8%,111%,89.3%,61.3%,69.6%,110%,83.2%,71.8%,97.5%,99.4%,112%,118%,105%,81.9%
Nc1nc(C(=O)N/N=C/c2ccc(N3CCOCC3)cc2)nn1-c1ccc(S(N)(=O)=O)cc1,104%,101%,103%,85.4%,94.4%,109%,89.8%,107%,112%,123%,104%,102%,101%,114%,99.7%,111%,94%,104%,104%,102%
C=CCN=C(N)SCCCCCCSC(N)=NCC=C,80.5%,98.4%,97.4%,80.6%,79.6%,106%,97.7%,79.3%,106%,81.8%,93.7%,94%,94.6%,97.5%,109%,70.4%,103%,95.9%,92.2%,104%
COCC[C@H]1CCC/C=C/[C@@H]2C[C@H](O)C[C@H]2[C@H](O)/C=C/C(=O)O1,-3.55% (active),4.95% (active),8.16% (active),10.9%,-38.5% (active),4.75% (active),-18.6% (active),-31.1% (active),17.6%,7.61% (active),2.43% (active),11.1%,5.65% (active),9.73% (active),26.6%,33.6%,16.1%,-47.8% (active),30.1%,3% (active)
N#Cc1nc2c(S(=O)(=O)c3ccccc3)c(N)n(Cc3cccnc3)c2nc1C#N,111%,76.7%,138%,58.4%,99.2%,96.2%,96.3%,104%,35.3%,50%,36.1%,99.2%,70.9%,96.5%,92.4%,76.9%,46.1%,73.4%,59.5%,94.6%
O=C(Nc1cccnc1Nc1ccc(Cl)cc1)c1cn(Cc2ccc(F)cc2)nn1,102%,92.6%,95.9%,70.9%,96.9%,101%,93.1%,88.6%,98.6%,106%,106%,85%,96.2%,105%,89.8%,108%,107%,107%,93.2%,96.2%
